Measured values: PubChem BioAssay (Tox21)
Results filed as inconclusive are left out. Calls of active or inactive are those of the source. Calls come from the whole dose curve; as a rule, active = well fitted curve in the direction sought with a large enough effect in the repeat runs; inconclusive = weak or mixed curves; inactive = no such curve, though single readings can be large; an effect the other way counts as inactive or inconclusive.

Assay: qHTS RealTime-Glo MT Cell Viability Assay in HepG2 cells - 0 hour (AID 1224889); note: nearly all actives have a fitted effect of over 50% in size
Settings: RealTime-Glo luminescence; series mostly up to 76.8 µM; activity change, negative = cytotoxicity: at the top concentration
Method in brief: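 HepG2 cells (600/well) were dispensed with RealTime-Glo reagents, incubated 5 h at 37 °C, then treated with compounds in DMSO for up to 40 h. Nonlytic NanoLuc luminescence reflecting viable cells was read at each stated time point.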
% is set by controls: 0 for no effect and ±100 for the full control effect.

Row | SMILES | activity change, negative = cytotoxicity
1 | O=C1Nc2cc(Cl)ccc2Oc2ccccc21 | -8.09% [at 35.3 µM] (inactive)
2 | CCN(CC)C(C)CN1c2ccccc2Sc2ccccc21 (configuration not stated) | 10.2% [at 35.3 µM] (inactive)
3 | CC(=O)CC(=O)c1ccccc1 | 11.8% (inactive)
4 | Cn1c(NCCN(CCO)CCCc2ccc([N+](=O)[O-])cc2)cc(=O)n(C)c1=O | 0.998% [at 35.3 µM] (inactive)
5 | CCN1CCC[C@H]1CNC(=O)c1c(OC)ccc(Br)c1OC | 2.35% [at 35.3 µM] (inactive)
6 | CC[C@@H]1C[C@H](N(Cc2cc(C(F)(F)F)cc(C(F)(F)F)c2)C(C)=O)c2cc(C(F)(F)F)ccc2N1C(=O)OC(C)C | -0.598% (inactive)
7 | Cn1c(N)nc2nc[nH]c2c1=O | -3.29% (inactive)
8 | SC1CCCC1 | -0.161% (inactive)
9 | CC(C)(C)C(=O)OCOP(=O)(COCCn1cnc2c(N)ncnc21)OCOC(=O)C(C)(C)C | 0.0147% [at 35.3 µM] (inactive)
10 | CN(C(=O)CCCOc1ccc2[nH]c(=O)ccc2c1)C1CCCCC1 | -6.47% [at 35.3 µM] (inactive)
11 | CCCOc1ccc2nc(NC(=O)OC)[nH]c2c1 | -1.47% [at 35.3 µM] (inactive)
12 | O=C1[C@H](CC[C@H](O)c2ccc(F)cc2)[C@@H](c2ccc(O)cc2)N1c1ccc(F)cc1 | 3.2% [at 35.3 µM] (inactive)
13 | C=CC(=O)OCCOC(=O)CCC(=O)O | -1.27% (inactive)
14 | O=C(CC(=O)c1ccccc1)c1ccccc1 | -12.7% (inactive)
15 | CC[C@]12CCCN3CCc4c(n(c5ccccc45)C(=O)C1)[C@@H]32 | 1.26% [at 35.3 µM] (inactive)
16 | Nc1nc(N)c2nc(CNc3ccc(C(=O)N[C@@H](CCC(=O)O)C(=O)O)cc3)cnc2n1 | 0.421% (inactive)
17 | C=Cc1c(C)c2cc3[nH]c(cc4nc(cc5nc(cc1[nH]2)C(C)=C5CCC(=O)O)C(CCC(=O)O)=C4C)c(C)c3C=C | -11.9% [at 35.3 µM] (inactive)
18 | O=C(c1ccc(O)cc1)c1ccc(O)cc1 | 1.59% (inactive)
19 | CCCCC(CC)COCCCN (configuration not stated) | 1.39% (inactive)
20 | O=c1[nH]cnc2ccccc12 | 11% (inactive)
21 | Nc1nc(CC(=O)O)cs1 | -7.15% (inactive)
22 | Cc1ccc(C(=O)C(C)CN2CCCCC2)cc1 (configuration not stated) | -0.547% [at 35.3 µM] (inactive)
23 | Oc1ccc(O)c2c(O)cccc12 | -2.46% (inactive)
24 | CCOc1cc(OCC)c(C(=O)CCC(=O)O)cc1OCC | 2.22% [at 35.3 µM] (inactive)
25 | O=CNc1ccccc1 | -1.48% (inactive)
26 | CCOc1nc2cccc(C(=O)O)c2n1Cc1ccc(-c2ccccc2-c2nn[nH]n2)cc1 | -23.8% [at 35.3 µM] (inactive)

Assay: A CellTox Green Cytotoxicity Assay to monitor cytotoxicity in HepG2 cells - 8 hour (AID 1224890); note: nearly all actives have a fitted effect of over 45% in size
Settings: CellTox Green fluorescence; series mostly up to 76.8 µM; cytotoxicity increase: at the top concentration
Method in brief: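 Fluorescent DNA-binding dye, 600 HepG2 cells/well, 5 h preincubation then compound in DMSO; same plates read at 0–40 h, 37 C.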

Row | SMILES | cytotoxicity increase
27 | c1ccc(CNCc2ccccc2)cc1 | -2.61% (inactive)
28 | O=C1Nc2cc(Cl)ccc2Oc2ccccc21 | -0.654% [at 35.3 µM] (inactive)
29 | CC(=O)CC(=O)c1ccccc1 | 1.29% (inactive)
30 | Cn1c(NCCN(CCO)CCCc2ccc([N+](=O)[O-])cc2)cc(=O)n(C)c1=O | -1.03% [at 35.3 µM] (inactive)
31 | CCN1CCC[C@H]1CNC(=O)c1c(OC)ccc(Br)c1OC | -17% [at 35.3 µM] (inactive)
32 | CN1CCC(=C2c3ccccc3C=Cc3ccccc32)CC1 | 3.29% [at 35.3 µM] (inactive)
33 | CC[C@@H]1C[C@H](N(Cc2cc(C(F)(F)F)cc(C(F)(F)F)c2)C(C)=O)c2cc(C(F)(F)F)ccc2N1C(=O)OC(C)C | -0.0269% (inactive)
34 | Cn1c(N)nc2nc[nH]c2c1=O | 5.6% (inactive)
35 | CC(C)CCCCCCOC(=O)c1ccc(C(=O)OCCCCCCC(C)C)c(C(=O)OCCCCCCC(C)C)c1 | 2.34% (inactive)
36 | CC(=O)/C=C/C1C(C)=CCCC1(C)C (configuration not stated) | -2.84% (inactive)
37 | SC1CCCC1 | -5.06% (inactive)
38 | CC(C)(C)C(=O)OCOP(=O)(COCCn1cnc2c(N)ncnc21)OCOC(=O)C(C)(C)C | -10.5% [at 35.3 µM] (inactive)
39 | CN(C(=O)CCCOc1ccc2[nH]c(=O)ccc2c1)C1CCCCC1 | -7.11% [at 35.3 µM] (inactive)
40 | CCCOc1ccc2nc(NC(=O)OC)[nH]c2c1 | 2.74% [at 35.3 µM] (inactive)
41 | O=C1[C@H](CC[C@H](O)c2ccc(F)cc2)[C@@H](c2ccc(O)cc2)N1c1ccc(F)cc1 | 1.49% [at 35.3 µM] (inactive)
42 | Nc1nc(N)c(-c2ccccc2)s1 | -4.36% [at 35.3 µM] (inactive)

Row | SMILES | cytotoxicity increase
43 | O=C(CC(=O)c1ccccc1)c1ccccc1 | 0.695% (inactive)
44 | COC(=O)C(C)=O | -4.38% (inactive)
45 | CN(C)C/C=C(/c1ccc(Br)cc1)c1cccnc1 | -3.02% [at 35.3 µM] (inactive)
46 | CC[C@]12CCCN3CCc4c(n(c5ccccc45)C(=O)C1)[C@@H]32 | 0.329% [at 35.3 µM] (inactive)
47 | Nc1nc(N)c2nc(CNc3ccc(C(=O)N[C@@H](CCC(=O)O)C(=O)O)cc3)cnc2n1 | 2.43% (inactive)
48 | C=Cc1c(C)c2cc3[nH]c(cc4nc(cc5nc(cc1[nH]2)C(C)=C5CCC(=O)O)C(CCC(=O)O)=C4C)c(C)c3C=C | -14.8% [at 35.3 µM] (inactive)
49 | O=C(Cl)c1c(Cl)cccc1Cl | -10.9% (inactive)
50 | O=C(c1ccc(O)cc1)c1ccc(O)cc1 | 0.772% (inactive)
51 | CCCCC(CC)COCCCN (configuration not stated) | 9.8% (inactive)
52 | O=c1[nH]cnc2ccccc12 | 16% (inactive)
53 | Cc1ccc(C(=O)C(C)CN2CCCCC2)cc1 (configuration not stated) | -3.91% [at 35.3 µM] (inactive)
54 | Oc1ccc(O)c2c(O)cccc12 | -22.2% (inactive)
55 | CC/C(=C\C(=N/O)C(N)=O)C(C)[N+](=O)[O-] (configuration not stated) | -8.76% (inactive)
56 | CCCCOC(=O)c1ccccc1C(=O)OCC(CC)CCCC (configuration not stated) | -15.2% (inactive)
57 | O=C=NC1CCC(CC2CCC(N=C=O)CC2)CC1 (configuration not stated) | 5.03% (inactive)
